# According to PubChem BioAssay (NCI):
# Compounds without any hit were thinned out: in the full panel of roughly 83,000, 20% have a hit.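 Activity criterion: percent growth below 10, measured after cells in 96-well plates were exposed to a single compound concentration for 48 hours.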 A number with no mark means an inactive call. Calls of active or inactive are those of the source.
# What was measured:
# Experiment in all cases: NCI-60 one-dose screen, 48 h (100 = growth as untreated, 0 = no growth, -100 = all killed)
# Conditions in all cases: 10 µM unless noted
# [1] = tested on: DU-145 prostate
# [2] = tested on: K-562 leukemia
# [3] = tested on: MALME-3M melanoma
# [4] = tested on: MDA-MB-231 breast
# [5] = tested on: RXF 393 renal
# [6] = tested on: SF-268 CNS
# [7] = tested on: SF-295 CNS
# [8] = tested on: SF-539 CNS
# [9] = tested on: UACC-257 melanoma
# [10] = tested on: M14 melanoma
SMILES,growth [1],growth [2],growth [3],growth [4],growth [5],growth [6],growth [7],growth [8],growth [9],growth [10]
COc1ccc(C2C3(C#N)C(N)=NC(=C(C#N)C#N)C23C#N)cc1OC (configuration not stated),102%,97.1%,112%,93.2%,96.8%,121%,108%,94.2%,102%,
O=C(CBr)OCc1ccc([N+](=O)[O-])o1,108%,111%,107%,101%,94.8%,88.6%,96.5%,103%,88.5%,
O=C(Nc1ccc(Cl)cn1)C1(c2ccccc2)CCCCC1,86.5%,67.1%,112%,87.7%,-1.25% (active),108%,110%,96.7%,109%,
COc1ccc(-c2cc(C#N)c(NNC(C)=O)[nH]2)cc1,123%,47.5%,106%,106%,118%,122%,101%,112%,108%,
CC(=O)c1cc(Nc2cc(C)nc(N)n2)cc(C(C)=O)c1,91.3%,81.3%,45.3%,106%,108%,99.8%,114%,91.2%,103%,
Brc1c(-c2ccncc2)nc2n1CCS2,116%,111%,114%,101%,84.6%,107%,102%,119%,91.1%,
COc1cc2c(/C=C3\C(=O)Nc4ccc(Br)cc43)c(Cl)n(C)c2cc1C,17.5%,6.73% (active),21.9%,7.42% (active),-23.9% (active),29.6%,9.82% (active),7.51% (active),28.8%,
CC(C)(C)C(=O)CCCCCCCC/C=C/CCCC(O)c1ccco1 (configuration not stated),102%,82.4%,109%,102%,99.7%,106%,105%,97.3%,105%,
OC(c1ccccc1)(c1ccccc1)C(F)(F)F,109%,99.7%,122%,101%,120%,82.8%,107%,101%,104%,
COCn1c(C(=O)OC)cc2oc(/C=C3/SC(=S)N(N)C3=O)cc21,94.1%,63.7%,45.8%,110%,27.6%,73.1%,82.3%,90.3%,113%,
O=C(N/N=C/c1coc2ccccc2c1=O)c1cc2oc(-c3ccccc3)cc2[nH]1,93.8%,82.6%,-5.98% (active),96.8%,82%,96.2%,103%,89.8%,118%,
FC(F)(F)c1cccc(-c2[nH]ncc2-c2nnnn2-c2ccccc2)c1,76.1%,11.8%,61.6%,41%,-20.4% (active),66.4%,56.7%,63.9%,48.4%,
CCOC(=O)C1=C(C(F)(F)F)NC(=S)NC1CN1C(=O)c2ccccc2C1=O (configuration not stated),115%,101%,92.9%,90.2%,113%,101%,93%,104%,110%,
CCCC(=O)NNc1[nH]c(-c2ccc(OC)cc2)cc1C(=O)OCC,104%,49.1%,52%,87.4%,107%,118%,93.7%,92.7%,105%,
COc1cc(N)c2nccc(C)c2c1OC,100%,92.1%,95.8%,91.2%,-4.59% (active),114%,116%,82%,92.5%,
COC(=O)/C(Br)=C/c1c[nH]c2ccc(Br)cc12,104%,74.7%,95.2%,80.9%,32.6%,97.7%,64%,95%,88%,
COC1=CC(c2ccc[nH]2)=N/C1=C\c1[nH]c(C)c(C(=O)CCCCC(=O)NC(C)(C)C)c1C,51.5%,53.5%,48.7%,-19.2% (active),-47.1% (active),60.2%,24%,63.1%,75.7%,
CCCOC(=O)c1c(C)n(C)c2scc[n+]12,77.8%,65%,92.5%,80.1%,67.8%,89.3%,54.1%,81.1%,78.8%,
CC[n+]1c(C)ccc2cc(C)ccc21,126%,91.2%,131%,91.7%,111%,102%,119%,110%,105%,
CC1(C)CC(=O)C2=C(C1)Oc1nc(N)c(C#N)c(N)c1C2c1ccc(F)cc1 (configuration not stated),95.7%,85.9%,117%,88.7%,-1.27% (active),117%,110%,86.9%,94.8%,

SMILES,growth [1],growth [2],growth [3],growth [4],growth [5],growth [6],growth [7],growth [8],growth [9],growth [10]
COc1ccc(NC(=O)/C=C(C)/C=C/C=C(C)/C=C/C2=C(C)CCCC2(C)C)cc1,101%,46.7%,68.1%,38.3%,79.4%,81.4%,80%,32.8%,87.4%,
O=C(Nn1cnc2ccccc21)N1CCCC1,102%,94%,92.2%,94.2%,109%,117%,98.7%,91.8%,101%,
Nc1cc(N)c2nc(-c3ccccc3)c(NCCc3ccc(Cl)c(Cl)c3)nc2c1,-98.6% (active),-16.9% (active),-93.3% (active),-71.1% (active),-94.3% (active),0.859% (active),-74.2% (active),-96.7% (active),5.16% (active),
CCOC(=O)C1=C(c2ccccc2)NC(=O)NC1CN1C(=O)c2ccccc2C1=O (configuration not stated),105%,50.6%,71.2%,108%,116%,93.7%,115%,106%,112%,
O=C1C(=O)c2ccccc2C(O)=C1CCCc1ccc(C2CCCC2)cc1,40.5%,19.2%,84%,56.5%,57.9%,47.6%,27.3%,22.9%,40.7%,
CCC(CCCN1C(=O)c2ccccc2C1=O)Nc1cc(OC)cc2c(C)ccnc12 (configuration not stated),86.7%,72.4%,111%,81.1%,-10.2% (active),113%,93.3%,76.5%,88.6%,
Cc1nn(-c2ccccc2)c(N)c1N=C1NC(=O)/C(=C/c2ccc(Cl)cc2)S1,86.9%,73.2%,87.4%,105%,109%,83.7%,86.5%,81%,105%,
C[C@H]1C[C@@H](n2cnc3c(N)nccc32)[C@H](O)[C@@H]1O,84%,69.6%,110%,89.9%,7.03% (active),97.9%,96.5%,67.9%,89.3%,
COc1cc(NC(C)CCCN)c2nccc(C)c2c1OC (configuration not stated),71.3%,65%,104%,59.5%,164%,126%,115%,41.3%,112%,
COc1ccc(-n2nnnc2-c2cn[nH]c2C(F)(F)F)cc1,101%,87.2%,107%,83.4%,-6.74% (active),109%,88.3%,89.6%,93.7%,
COCC(=O)NNc1[nH]c(-c2ccc(OC)cc2)cc1C#N,111%,96.9%,112%,102%,114%,119%,96%,96.2%,109%,
COc1cc(CCNc2cnc3cc(N)cc(N)c3n2)cc(OC)c1,118%,35.3%,146%,96.7%,114%,109%,116%,123%,111%,
Cc1ccc2c(O)c(O)cc(NC(C)CCCN)c2n1 (configuration not stated),74.5%,42.1%,81.6%,57.2%,93.3%,92.2%,90.6%,14.6%,98.4%,
COC1(OC)N=C(N)C2(C#N)C3(C(=O)Nc4ccccc43)C12C#N (configuration not stated),68.2%,85.3%,-3.2% (active),73.6%,61%,105%,96.4%,61.2%,100%,
O=C1NCCN1/N=C/c1c(Cl)nc2n1CCS2,85.8%,87.3%,91.7%,130%,150%,113%,111%,94.9%,105%,
CCCC(CCC)Oc1ccc(CCCC2=C(O)c3ccccc3C(=O)C2=O)cc1,33.4%,23%,57%,54.6%,58.7%,45.3%,28.2%,23.1%,40.5%,
Cc1ccnc2c(NC(C)CCCN)cc(O)c(O)c12 (configuration not stated),80.3%,80.3%,123%,75.2%,96.2%,108%,104%,79.8%,97.2%,
CCOC(=O)c1cc(-c2ccc(OC)cc2)[nH]c1NNC(=O)CCOC,108%,99.8%,98.4%,95%,104%,121%,95.3%,106%,105%,
CCOC(=O)C1=C(C(F)(F)F)NC(=O)NC1CN1C(=O)c2ccccc2C1=O (configuration not stated),106%,76.1%,113%,100%,106%,103%,104%,100%,103%,
CCCNC(=O)Oc1ccc(/C(=C(/C)Cc2ccc(OC)cc2)c2ccc(OCCN3CCCC3)cc2)cc1,90.1%,-11.5% (active),28.9%,57.6%,70%,72.4%,68.7%,77.8%,73.5%,-52.9% (active)

SMILES,growth [1],growth [2],growth [3],growth [4],growth [5],growth [6],growth [7],growth [8],growth [9],growth [10]
O=c1c2c(c3ccccc3n1-c1ccccc1)NC(=S)NC2c1ccc(Cl)cc1 (configuration not stated),47.2%,43.1%,39.2%,50.5%,46.3%,43.5%,25.9%,21.2%,44.1%,29.1%
C=CCC(CCC(CC=C)C(=O)OCC)C(=O)OCC (configuration not stated),110%,108%,96.2%,107%,108%,105%,91.9%,105%,113%,102%
COc1cc(NC(C)CCCN)c2nc(C)ccc2c1OC (configuration not stated),87.2%,78.9%,69.9%,75.6%,186%,109%,118%,93.6%,124%,
c1ccc(Nc2ncc3c(n2)-c2cccn2CC3)cc1,99.4%,96.6%,95.1%,80.8%,97.8%,85.8%,99.2%,87.1%,124%,91.7%
NNC(=O)CNc1ccc2ccccc2c1,95.8%,86.8%,98.9%,104%,-7.3% (active),120%,118%,95.4%,105%,-100% (active)
Cc1ccc(C(=O)Nc2ccc(CN3CCN(C)CC3)c(C(F)(F)F)c2)cc1C#Cc1cnc(N)c2ccc(C#N)cc12,43.1%,-25.5% (active),-51.9% (active),11.2%,30.4%,45%,61.8%,51.8%,45.6%,8.81% (active)
O=C(O)/C(Br)=C/c1c[nH]c2ccc(Br)cc12,115%,68%,106%,102%,109%,124%,102%,112%,117%,
CC(=O)N1N=C(c2ccc(Cl)cc2)CC1c1cn(-c2ccccc2)nc1-c1ccc([N+](=O)[O-])cc1 (configuration not stated),116%,118%,92%,104%,135%,102%,104%,93.6%,106%,
CCCNC(=O)Oc1ccc(/C(=C(/C)Cc2ccc(OC)cc2)c2ccc(OCCN3CCCCC3)cc2)cc1,97%,50.8%,112%,79.5%,88.7%,81.8%,102%,94%,93.7%,85.6%
CCC(C)CC(N)O (configuration not stated),114%,108%,130%,116%,91.8%,108%,99.4%,107%,102%,103%
COc1cc2ncnc(Nc3ccc4c(cnn4C(=O)Nc4ccccc4)c3)c2cc1OC,89.3%,58.3%,85.6%,112%,87.3%,97.2%,100%,86.1%,94.9%,95.7%
CCCCCCCCCCCCOC(=O)/C=C\C(=O)NC(N)=O,95.4%,44.2%,102%,93.5%,69.3%,107%,102%,95.5%,85.2%,93.6%
Nc1ncn([C@@H]2O[C@H](CO)[C@@H](O)C2(F)F)c(=O)n1,43.5%,65.7%,67.9%,80%,45%,65.4%,77.9%,22.3%,77.5%,15.6%
CN1CCN(Cc2ccc(NC(=O)c3cncc(C#Cc4c(N)ncc5ccc(F)cc45)c3)cc2C(F)(F)F)CC1,46.2%,-33.4% (active),-80.7% (active),-38.4% (active),-73.8% (active),35.7%,52.2%,-68.2% (active),-55.9% (active),-73.7% (active)
Clc1ccc(I)c2ccccc12,111%,102%,97.6%,110%,113%,101%,102%,105%,101%,101%
[N-]=[N+]=Nc1ncc(-c2ccc(C(F)(F)F)cc2)c(NC2CCCCCC2)n1,37.1% [100 µM],8.78% [100 µM] (active),62.3% [100 µM],42.3% [100 µM],43.5% [100 µM],38% [100 µM],-19.7% [100 µM] (active),66.2% [100 µM],27.6% [100 µM],34.7% [100 µM]
O=S(=O)(O)CCI,112%,112%,113%,104%,98.8%,104%,105%,102%,113%,99%
O=C1/C(=C\c2cn(-c3nc(N4CCOCC4)nc(N4CCOCC4)n3)c3ccccc23)c2ccccc2N1c1c(Cl)cccc1Cl,57.1%,80.6%,95.6%,76.9%,-10.8% (active),57.8%,37.6%,63%,80.7%,78.2%
COc1cc(/C=C/C(=O)c2ccc(F)cc2)ccc1OCCCCOc1cc2c(cc1OC)C(=O)N1CCCC1C=N2 (configuration not stated),-72.1% (active),-23.9% (active),-6.3% (active),-15% (active),-71.6% (active),-12.4% (active),-29.1% (active),-61.9% (active),2.17% (active),
